Among the data in ChEMBL document CHEMBL3988442, “University of Dundee, Small-Polar-MMV Screening Library” (2021) are Percent Effect values, retold here.

Each structure is given as a SMILES string.

The test system of the test is Trypanosoma cruzi. The test is described as follows: Trypanosoma cruzi phosphomannomutase and mannose-1-phosphate guanylyltransferase assay. The format is functional. Further details: scale not given: direction of the effect not stated beside the values. To be noted: 10 µM.
For `O=C(NCC1CC1)[C@@H]1CCO[C@@H]2CCN(Cc3ccco3)C[C@H]21`, the Percent Effect is -2.9%.

For the compound `CC(C)Nc1ncnc2c1CCN(C(=O)c1ccncc1F)CC2`, the Percent Effect is -6.35%.

As for `Cc1nc[nH]c1CN1C[C@@H]2CC[C@H](C1)N(C(=O)CCNS(C)(=O)=O)C2`, the Percent Effect stood at 4.57%.

As for `O=C(N[C@@H]1CN(c2ncccn2)C[C@@H]2CCCO[C@@H]21)c1cnccn1`, the Percent Effect is -1.74%.

With `CNc1cncc(C2CCCN2Cc2ccccn2)n1` (centres undefined), the Percent Effect amounted to 2.37%.

For `Fc1ccc2[nH]c(C3CCCN3CCc3ccccn3)nc2c1` (centres undefined), the Percent Effect stood at 1.98%.

For the compound `CS(=O)(=O)NCc1cn2c(n1)CN(C(=O)c1ccc[nH]1)CC2`, the Percent Effect is -1.97%.

With `O=C(CCNS(=O)(=O)c1ccccc1)NCc1ccoc1`, the Percent Effect was 7.11%.

In the case of `O=C(NCc1ccc(-n2cncn2)nc1)c1ccoc1`, the Percent Effect worked out at 11.6%.

Consider `Cn1ccnc1CN1CCC2(CC(=O)N(c3cccc(F)c3)C2)C1` (centres undefined), for which the Percent Effect is -7.2%.

Take `CC(C)c1nc2n(n1)CC(NCc1nc(-c3cccnc3)no1)CC2` (centres undefined): the Percent Effect turned out to be 5.78%.

With `O=C(NCc1nnc2n1CCCC2)N1CCc2ccccc2C1`, the Percent Effect was -4%.

As for `Cc1oc(C)c(C(=O)N2CCCN(Cc3cscn3)CC2)c1C`, the Percent Effect is -1.47%.

In the case of `COc1c(CNC2CCN(C(=O)C3CC3)CC2)c(C(C)C)nn1C`, the Percent Effect was -4.95%.

On to `CN(C)C(=O)c1ccc(CNC(=O)NCCN(C)C2CCCC2)cc1`, for which the Percent Effect was -3.87%.

In the case of `CC(C(=O)N1CCCN(Cc2ccc(C#N)cc2)CC1)n1ccnc1` (centres undefined), the Percent Effect was -6.01%.

Regarding `CCOc1ccccc1C(CC(=O)Nc1ccc(C)cn1)NC(C)=O` (centres undefined), the Percent Effect was found to be 6.77%.

On to `CC(C)COC(C)C(=O)NCc1ccc(OC(C)C)nc1` (centres undefined), for which the Percent Effect worked out at 2.84%.

In the case of `O=C(CNCCn1cccn1)NCC1(c2ccccc2)CC1`, the Percent Effect was determined as 1.27%.
